From PubChem BioAssay (EPA / NIEHS)
Records with an inconclusive call do not appear. Active and inactive are the calls of the source. How the source made its calls, unless noted: active means hit-call score of the fitted dose curve at least 0.9, where 1 is the maximum; inconclusive means response in the unintended direction; inactive means score below 0.9.

Columns and labels:
[1] = biological target: Estrogen receptor beta (Homo sapiens) (UniProt Q92731); assay: OT_ER_ERbERb_1440: Odyssey Thera (OT) 24-hour HEK293T Protein-Complementation Assay for Estrogen Receptor-beta/-beta Homodimer (AID 2283380);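 further: scored as signal increase over DMSO baseline for both agonists and antagonists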
Method in brief: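 HEK293T cells stably expressing ER beta LBD (aa 310-547) homodimer fragment-complementation reporter, dosed 24 h. Cells formaldehyde-fixed, Draq5-stained; gain in nuclear (agonist) or nuclear plus cytoplasmic (antagonist) fluorescence versus DMSO read by laser scanning cytometry.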

[2] = biological target: Bile acid receptor (Homo sapiens) (UniProt Q96RI1); assay: OT_FXR_FXRSRC1_0480: Odyssey Thera (OT) 8-hour HEK293T Protein-Complementation Assay for Farnesoid X receptor/SRC-1 Co-activator (AID 2283383)
Method in brief: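 Readings were taken 8 h after dosing HEK293T cells in a split-reporter complementation format pairing FXR with SRC-1. Increased fluorescence relative to DMSO-treated wells defined activity.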

[3] = biological target: Retinoic acid receptor RXR-alpha (Homo sapiens) (UniProt P19793); assay: OT_NURR1_NURR1RXRa_0480: Odyssey Thera (OT) 8-hour HEK293T Protein Complementation Assay for Nurr1/retinoid X receptor (RXR) (AID 2283385)
Method in brief: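 Gain in fluorescent complementation signal over DMSO, measured 8 hours after chemical dosing of human kidney HEK293T cells, indicated enhanced Nurr1–RXRα association.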

[4] = biological target: Retinoic acid receptor RXR-alpha (Homo sapiens) (UniProt P19793); assay: OT_NURR1_NURR1RXRa_1440: Odyssey Thera (OT) 24-hour HEK293T Protein Complementation Assay for Nurr1/retinoid X receptor (RXR) (AID 2283386)
Method in brief: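 Cell-based binding reporter: HEK293T cells, 24 h exposure, fluorescence-detected fragment complementation, DMSO as baseline.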

[5] = biological target: Peroxisome proliferator-activated receptor gamma (Homo sapiens) (UniProt P37231); assay: OT_PPARg_PPARgSRC1_0480: Odyssey Thera (OT) 8-hour Protein-Complementation Assay for Peroxisome Proliferator-activated Receptor Gamma / SRC-1 Co-activator (AID 2283387)
Method in brief: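 Read-out: 488 nm N/C fluorescence ratio from complemented Venus YFP fragments, ≥350 cells per image, gain-of-signal fitted against DMSO baseline. Fusions of PPARg/SRC-1 with IFP1/IFP2 expressed transiently in HEK293T; compounds applied 8 h.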

[6] = CEETOX_H295R_OHPREG: CeeTox H295R High-throughput Steroidogenesis Assay for OH-Pregnenolone (OHPREG) (AID 2283434; active means hit-call score of the fitted dose curve at least 0.9, where 1 is the maximum; inactive means score below 0.9); conditions: actives raise or lower the signal
Method in brief: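 H295R, 10 uM forskolin pre-stim 48 h; test chemical 48 h, 0.1% DMSO final. MTBE extraction, reverse-phase C18 HPLC-ESI+ MS/MS of medium. Gain/loss vs DMSO; viability by MTT in same wells.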

[7] = biological target: Agonist Androgen Response Element (ARE), AR (gene 367) (UniProt P10275); assay: OT_AR_ARELUC_AG_1440: Odyssey Thera (OT) 24-hour CHO-K1 Luciferase Assay for Agonist Androgen Response Element (ARE) (AID 2283379)
Method in brief: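 Gain-of-signal reporter endpoint: cells (CHO-K1, hamster) are treated 24 h, luciferin/ATP reagent added, and luminescence compared with DMSO baseline.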

[8] = biological target: Peroxisome proliferator-activated receptor gamma (Homo sapiens) (UniProt P37231); assay: OT_PPARg_PPARgSRC1_1440: Odyssey Thera (OT) 24-hour Protein-Complementation Assay for Peroxisome Proliferator-activated Receptor Gamma/ SRC-1 Co-activator (AID 2283388)
Method in brief: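 HEK293T cells transiently transfected with PPARg and SRC-1 fused via (Gly4Ser)2 linker to split Venus YFP fragments (IFP1/IFP2) were dosed 24 h; fixed, Draq5-stained, imaged at 488/635 nm; nuclear/cytoplasmic fluorescence ratio scored versus DMSO baseline, gain-of-signal.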

Measured: AC50

Sequence of Retinoic acid receptor RXR-alpha (Homo sapiens) (P19793 whole entry, looked up, the tested form may be a part): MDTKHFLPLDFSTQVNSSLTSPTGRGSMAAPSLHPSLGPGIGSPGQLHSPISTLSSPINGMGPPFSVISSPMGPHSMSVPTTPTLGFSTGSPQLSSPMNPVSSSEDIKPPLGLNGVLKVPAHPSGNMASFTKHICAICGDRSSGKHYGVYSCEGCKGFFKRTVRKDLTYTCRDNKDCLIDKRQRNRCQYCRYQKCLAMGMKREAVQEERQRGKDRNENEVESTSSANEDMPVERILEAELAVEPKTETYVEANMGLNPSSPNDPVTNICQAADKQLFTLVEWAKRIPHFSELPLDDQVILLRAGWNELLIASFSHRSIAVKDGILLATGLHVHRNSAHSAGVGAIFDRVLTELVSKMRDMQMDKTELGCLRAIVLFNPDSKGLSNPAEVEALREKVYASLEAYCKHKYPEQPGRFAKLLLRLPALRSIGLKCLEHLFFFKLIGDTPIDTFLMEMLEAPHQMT
Sequence of Peroxisome proliferator-activated receptor gamma (Homo sapiens) (P37231 whole entry, looked up, the tested form may be a part): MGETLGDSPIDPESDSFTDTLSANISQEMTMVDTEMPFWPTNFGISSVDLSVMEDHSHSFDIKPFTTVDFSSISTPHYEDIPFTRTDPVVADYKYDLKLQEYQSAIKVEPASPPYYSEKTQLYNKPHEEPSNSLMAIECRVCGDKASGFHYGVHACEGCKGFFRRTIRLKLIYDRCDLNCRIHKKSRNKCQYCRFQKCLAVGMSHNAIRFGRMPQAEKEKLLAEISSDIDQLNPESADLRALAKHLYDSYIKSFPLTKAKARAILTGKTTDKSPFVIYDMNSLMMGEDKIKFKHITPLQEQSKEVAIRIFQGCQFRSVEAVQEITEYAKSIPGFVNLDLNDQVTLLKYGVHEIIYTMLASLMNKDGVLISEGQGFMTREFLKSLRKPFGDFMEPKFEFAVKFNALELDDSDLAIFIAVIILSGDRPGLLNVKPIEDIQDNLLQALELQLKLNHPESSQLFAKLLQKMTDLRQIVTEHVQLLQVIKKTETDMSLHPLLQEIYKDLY
Sequence of Bile acid receptor (Homo sapiens) (Q96RI1 whole entry, looked up): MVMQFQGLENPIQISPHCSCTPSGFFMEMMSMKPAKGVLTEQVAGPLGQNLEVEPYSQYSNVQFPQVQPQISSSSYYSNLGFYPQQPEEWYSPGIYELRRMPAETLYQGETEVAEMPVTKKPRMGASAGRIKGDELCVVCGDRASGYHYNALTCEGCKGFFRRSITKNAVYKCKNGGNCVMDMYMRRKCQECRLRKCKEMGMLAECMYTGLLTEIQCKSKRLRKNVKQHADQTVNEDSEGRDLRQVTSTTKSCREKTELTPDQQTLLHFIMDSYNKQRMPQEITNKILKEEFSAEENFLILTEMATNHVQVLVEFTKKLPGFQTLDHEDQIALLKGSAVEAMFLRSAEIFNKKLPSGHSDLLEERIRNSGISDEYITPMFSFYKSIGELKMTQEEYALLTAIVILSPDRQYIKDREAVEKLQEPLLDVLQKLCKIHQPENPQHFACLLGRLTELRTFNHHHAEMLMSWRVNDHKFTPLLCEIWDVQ
Sequence of Estrogen receptor beta (Homo sapiens) (Q92731 whole entry, looked up, the tested form may be a part): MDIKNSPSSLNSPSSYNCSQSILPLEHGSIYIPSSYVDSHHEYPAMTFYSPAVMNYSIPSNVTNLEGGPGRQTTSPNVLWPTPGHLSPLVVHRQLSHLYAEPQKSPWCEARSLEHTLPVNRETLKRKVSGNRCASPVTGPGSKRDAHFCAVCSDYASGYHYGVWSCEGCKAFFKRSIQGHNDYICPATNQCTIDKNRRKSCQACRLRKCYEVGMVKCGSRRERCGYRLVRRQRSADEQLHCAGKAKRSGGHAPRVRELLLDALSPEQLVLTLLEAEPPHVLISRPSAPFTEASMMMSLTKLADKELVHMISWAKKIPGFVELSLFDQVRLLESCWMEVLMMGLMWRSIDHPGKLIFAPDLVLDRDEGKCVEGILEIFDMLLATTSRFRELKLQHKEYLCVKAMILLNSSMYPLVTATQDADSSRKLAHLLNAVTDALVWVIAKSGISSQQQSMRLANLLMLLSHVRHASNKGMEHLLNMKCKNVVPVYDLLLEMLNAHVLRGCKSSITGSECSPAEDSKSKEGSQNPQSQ
Sequence of Agonist Androgen Response Element (ARE), AR (gene 367) (P10275 whole entry, looked up): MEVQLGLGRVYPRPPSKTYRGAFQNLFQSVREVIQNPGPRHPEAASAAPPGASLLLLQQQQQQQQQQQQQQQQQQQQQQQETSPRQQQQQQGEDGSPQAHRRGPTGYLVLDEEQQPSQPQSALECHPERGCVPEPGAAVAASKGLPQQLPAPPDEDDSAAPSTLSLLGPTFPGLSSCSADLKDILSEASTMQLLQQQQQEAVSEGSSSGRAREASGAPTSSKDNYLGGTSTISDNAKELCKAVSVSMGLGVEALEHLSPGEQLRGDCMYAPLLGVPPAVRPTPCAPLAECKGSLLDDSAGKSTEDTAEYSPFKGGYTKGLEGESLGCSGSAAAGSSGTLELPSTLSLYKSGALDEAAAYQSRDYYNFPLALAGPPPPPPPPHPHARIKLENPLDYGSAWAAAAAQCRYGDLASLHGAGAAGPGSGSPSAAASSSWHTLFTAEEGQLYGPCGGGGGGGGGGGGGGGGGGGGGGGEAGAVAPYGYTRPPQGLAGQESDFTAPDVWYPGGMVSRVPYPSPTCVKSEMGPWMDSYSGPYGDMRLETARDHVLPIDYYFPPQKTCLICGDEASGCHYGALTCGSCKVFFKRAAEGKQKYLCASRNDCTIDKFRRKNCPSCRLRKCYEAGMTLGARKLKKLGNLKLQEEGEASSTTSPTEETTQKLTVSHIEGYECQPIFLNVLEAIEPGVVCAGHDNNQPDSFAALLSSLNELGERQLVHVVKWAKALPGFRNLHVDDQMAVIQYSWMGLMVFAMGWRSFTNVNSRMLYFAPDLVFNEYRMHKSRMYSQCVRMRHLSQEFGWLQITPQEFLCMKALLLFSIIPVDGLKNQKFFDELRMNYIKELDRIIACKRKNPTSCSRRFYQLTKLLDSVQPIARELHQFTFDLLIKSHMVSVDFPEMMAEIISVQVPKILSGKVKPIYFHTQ

C=C1CC[C@H](O)C/C1=C/C=C1\CCC[C@]2(C)[C@@H]([C@H](C)/C=C/[C@H](C)C(C)C)CC[C@@H]12
active: [2] 36.8 µM | [6] 4.66 µM
inactive: [1] | [3] | [4] | [5]

CC(C)c1ccccc1O
inactive: [1] | [2] | [3] | [4]

BrCc1cccc(Oc2ccccc2)c1
inactive: [7] | [3] | [4] | [6]
active: [1] 56.3 µM

CCCCCC(C)=O
inactive: [1] | [3] | [4] | [5]

C=C(C)[C@@H]1CC=C(C)C(=O)C1
inactive: [1] | [3] | [4] | [8]

CCCCCCCC(=O)OCC(O)CO (centres undefined)
inactive: [1] | [3] | [5]

CCCCC(CC)COC(C)=O (centres undefined)
inactive: [1] | [3] | [4] | [5] | [8]

CN1CCOCC1
inactive: [1] | [3] | [4] | [5] | [8]

CCC(=O)O[C@@H]1C[C@H]2CC[C@]1(C)C2(C)C
inactive: [1] | [4] | [5]

Clc1ccc(C(c2ccccc2Cl)C(Cl)Cl)cc1 (centres undefined)
active: [1] 5.53 µM
inactive: [3]

CC(C)CCCCCCCCCCCCCCC(=O)O
inactive: [1] | [5] | [8]

CCCCCCCCc1ccc(S(=O)(=O)O)cc1
inactive: [1] | [2] | [5] | [8]

CCC1(C)NC(=O)NC1=O (centres undefined)
inactive: [1] | [2] | [4] | [5]

OC[C@H]1O[C@@H]2O[C@H]3[C@H](O)[C@@H](O)[C@@H](O[C@H]4[C@H](O)[C@@H](O)[C@@H](O[C@H]5[C@H](O)[C@@H](O)[C@@H](O[C@H]6[C@H](O)[C@@H](O)[C@@H](O[C@H]7[C@H](O)[C@@H](O)[C@@H](O[C@H]8[C@H](O)[C@@H](O)[C@@H](O[C@H]9[C@H](O)[C@@H](O)[C@@H](O[C@H]1[C@H](O)[C@H]2O)O[C@@H]9CO)O[C@@H]8CO)O[C@@H]7CO)O[C@@H]6CO)O[C@@H]5CO)O[C@@H]4CO)O[C@@H]3CO
inactive: [1] | [3] | [5]

O=P(O)(O)O
inactive: [1] | [3] | [4] | [5]

Cc1ccc(S(=O)(=O)Oc2ccc(N=Nc3ccc(-c4ccc(N=Nc5c(O)ccc6cc(S(=O)(=O)O)cc(S(=O)(=O)O)c56)c(C)c4)cc3C)cc2)cc1
inactive: [1] | [4] | [5] | [8]
active: [3] 35 µM

O=C(c1ccccc1)C(O)c1ccccc1 (centres undefined)
inactive: [1] | [5] | [8]

CN1C(=O)c2ccccc2C1=O
inactive: [1] | [3] | [4] | [5] | [8]

Nc1ccc2cc(S(=O)(=O)O)cc(O)c2c1N=Nc1ccccc1C(F)(F)F
inactive: [1] | [5]

[O-]n1ccccc1=S.[O-]n1ccccc1=S.[Zn+2]
inactive: [1] | [5] | [8]

CCCCCCC(C)(C)S
inactive: [1] | [3] | [4] | [5] | [8]

C=C[Si]1(C)O[Si](C)(C=C)O[Si](C)(C=C)O[Si](C)(C=C)O1 (centres undefined)
inactive: [1] | [3] | [4] | [5]

CC(C)Nc1nc(N)nc(Cl)n1
not listed: [2] | [7]
inactive: all other assays above

CC1CC(O)CC(C)(C)C1 (centres undefined)
inactive: [1] | [5] | [8]

C#CC(C)(O)CC(C)C (centres undefined)
inactive: [1] | [3] | [4] | [5]

OCC#CCO
inactive: [1] | [4] | [5]

CCOc1ccccc1O
inactive: [1] | [4] | [5] | [8]

COC(=O)c1ccc(C)cc1C1=NC(C)(C(C)C)C(=O)N1 (centres undefined) (tested in a mixture with another compound)
inactive: [1] | [3] | [4] | [5] | [8]

CC(C=O)Cc1ccc(C(C)(C)C)cc1 (centres undefined)
inactive: [1] | [3] | [4] | [5]

CN(C)c1cccc(O)c1
inactive: [1] | [4] | [5]

CCCCC(CC)COC(=O)c1ccc(O)cc1 (centres undefined)
inactive: [3]
active: [1] 1.92 µM

O=Cc1ccccc1S(=O)(=O)O
inactive: [1] | [3] | [4] | [5]

CCCC(=O)OC(C)(C)Cc1ccccc1
inactive: [1] | [5] | [8]

COc1ccccc1N=Nc1c(S(=O)(=O)O)cc2cc(S(=O)(=O)O)cc(NC(C)=O)c2c1O
inactive: [1] | [3] | [4] | [5] | [8]

C=Cc1ccc(C)cc1
inactive: [1] | [4] | [5] | [8]

CCCCCCCCCC(=O)OC
inactive: [1] | [2] | [4] | [5]

C[Si](C)(C)O[Si](C)(C)C
inactive: [1] | [5] | [8]

Cc1cc(S(=O)(=O)O)ccc1N=Nc1c(O)ccc2ccccc12
inactive: [1] | [4] | [5] | [8]

ON=C1CCCCC1
inactive: [1] | [3] | [4] | [5] | [8]

COc1ccc(N=Nc2cc(C)c(N=Nc3ccc(S(=O)(=O)O)cc3)cc2OC)cc1
inactive: [1] | [5] | [8] | [6]

CCCCCCCCCCCCCCN(CCO)CCO
inactive: [5] | [8]

COCCc1ccc(OCC(O)CNC(C)C)cc1 (centres undefined)
inactive: [6]

CCCCCCCC/C=C\CCCCCCCC(=O)OCC
inactive: [3] | [5] | [8]

CCNCCO
inactive: [4] | [5] | [8]

COc1ccc(CCN2CCC(Nc3nc4ccccc4n3Cc3ccc(F)cc3)CC2)cc1
active: [6] 0.698 µM

CCCCCC(=O)CC
inactive: [3] | [4] | [5]
